Experimental findings from PubChem BioAssay (NCI) are described below.

This is part of a sample that, as a whole, favours compounds with a hit. Of some 83,000 tested, about 20% had one in any assay.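 Results are percent growth after 48 hours of single-concentration exposure. 100 means growth as in untreated cells, lower positive values show inhibition; negative values down to -100 show cell death.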 Unmarked numbers belong to inactive results. Calls of active or inactive are those of the source. How the source made its calls: active means growth percent below 10; inactive means the rest.

Test systems include NCI-H23 lung; NCI-H226 lung; HOP-62 NSCLC; NCI-H460 lung; HOP-92 NSCLC; NCI-H522 lung; A549/ATCC NSCLC; 786-0 renal; COLO 205 colon; DU-145 prostate; K-562 leukemia; MALME-3M melanoma; MDA-MB-231 breast; RXF 393 renal; SF-268 CNS; SF-295 CNS; SF-539 CNS; UACC-257 melanoma; M14 melanoma.
What all share (experiment): NCI-60 one-dose screen, 48 h (100 = growth as untreated, 0 = no growth, -100 = all killed)
Common to all, as to settings: 10 µM

On to `O=C(Cn1cc(CO)nn1)Nc1nc2ccccc2s1`, for which the growth is 101% in the experiment with NCI-H23 lung; 103% with NCI-H226 lung; 101% with HOP-62 NSCLC; 106% with NCI-H460 lung; 106% with HOP-92 NSCLC; 93.7% with NCI-H522 lung. Besides, the growth in the experiment on A549/ATCC NSCLC was 97.2%; in the experiment with 786-0 renal, 103%; in the experiment with COLO 205 colon, 111%; in the experiment with DU-145 prostate it was 113%; in the experiment on K-562 leukemia, 94.8%; in the experiment on MALME-3M melanoma, 93.8%. Also, the growth with MDA-MB-231 breast was 100%; in the experiment with RXF 393 renal it was 112%; in the experiment with SF-268 CNS, 99%; with SF-295 CNS, 106%; with SF-539 CNS, 95%; in the experiment on UACC-257 melanoma, 104%. Besides, in the experiment with M14 melanoma, the growth is 94.7%.
For the molecule `COc1ccc(/C=C2\CCCC3=C2N=C2SC(C)=CN2C3c2ccc(OC)cc2)cc1` (configuration not stated), the growth in the experiment with NCI-H23 lung was 90.3%; in the experiment with NCI-H226 lung, 94.1%; in the experiment on HOP-62 NSCLC it was 104%; in the experiment on NCI-H460 lung it was 104%; with HOP-92 NSCLC, 93.8%; with NCI-H522 lung, 89.6%. Besides, the growth is 90.7% in the experiment on A549/ATCC NSCLC; 104% in the experiment on 786-0 renal; 115% in the experiment on COLO 205 colon; 107% with DU-145 prostate; 96.1% in the experiment on K-562 leukemia; 80% with MALME-3M melanoma. The growth is 101% in the experiment on MDA-MB-231 breast; 102% with RXF 393 renal; 116% in the experiment on SF-268 CNS; 106% in the experiment on SF-295 CNS; 111% in the experiment on SF-539 CNS; 90.9% in the experiment with UACC-257 melanoma. Moreover, the growth with M14 melanoma is 98.8%.
`CN(C)CCN(Cc1ccccc1)c1ccc2ccccc2n1`: the growth is 97.6% in the experiment on NCI-H23 lung; 111% with NCI-H226 lung; 88.4% in the experiment with HOP-62 NSCLC; 96.9% with NCI-H460 lung; 75.6% in the experiment on HOP-92 NSCLC; 96.7% in the experiment with NCI-H522 lung. Moreover, the growth in the experiment on A549/ATCC NSCLC was 95.6%; with 786-0 renal, 93.9%; with COLO 205 colon it was 89.5%; with DU-145 prostate it was 107%; in the experiment with K-562 leukemia it was 93.4%; in the experiment with MALME-3M melanoma, 96.5%. Further, the growth with MDA-MB-231 breast is 87.2%; in the experiment on RXF 393 renal it was 105%; in the experiment on SF-268 CNS, 103%; in the experiment on SF-295 CNS, 88.5%; with SF-539 CNS it was 106%; with UACC-257 melanoma, 98%. For the same molecule, in the experiment on M14 melanoma, the growth was 91.3%.
With `CCOC(=O)c1cc(C(=O)c2cc(OC)c(OC)c(OC)c2)n2c1ccc1c3cccnc3ccc12`, the growth with NCI-H23 lung was 77.4%; with NCI-H226 lung, 82.3%; in the experiment on HOP-62 NSCLC, 61.9%; in the experiment with NCI-H460 lung it was 82.2%; in the experiment with HOP-92 NSCLC, 55.5%; in the experiment with NCI-H522 lung, 22.8%. The growth was 64% with A549/ATCC NSCLC; 78.5% in the experiment on 786-0 renal; 36.6% with COLO 205 colon; 89.3% in the experiment on DU-145 prostate; 12.9% in the experiment with K-562 leukemia; 79.3% with MALME-3M melanoma. The growth was 69.5% in the experiment on MDA-MB-231 breast; 66.8% in the experiment with RXF 393 renal; 69.9% in the experiment with SF-268 CNS; 63.4% in the experiment on SF-295 CNS; 55.5% with SF-539 CNS; 73.4% in the experiment with UACC-257 melanoma. The growth in the experiment on M14 melanoma is 31.6%.
In the case of `CC1CCCC(C(=O)O)C1C(=O)O` (configuration not stated), the growth with NCI-H23 lung is 98.1%; in the experiment on NCI-H226 lung it was 96.7%; in the experiment on HOP-62 NSCLC, 87.7%; in the experiment on NCI-H460 lung, 104%; with HOP-92 NSCLC it was 86.1%; with NCI-H522 lung, 80.8%. Also, the growth in the experiment with A549/ATCC NSCLC is 78.3%; in the experiment with 786-0 renal, 94%; in the experiment with COLO 205 colon, 102%; in the experiment with DU-145 prostate, 114%; in the experiment on K-562 leukemia, 87.6%; in the experiment on MALME-3M melanoma, 87.8%. The growth in the experiment with MDA-MB-231 breast was 92.8%; with RXF 393 renal it was 94.5%; in the experiment on SF-268 CNS, 105%; in the experiment with SF-295 CNS, 94.8%; in the experiment with SF-539 CNS, 97.8%; with UACC-257 melanoma, 80.8%. The growth with M14 melanoma is 94.7%.
`COc1ccc(/C=C2\CCCC3=C2NC(N)=NC3c2ccc(OC)cc2)cc1` (configuration not stated): the growth in the experiment on NCI-H23 lung was 94.1%; in the experiment with NCI-H226 lung it was 77.3%; in the experiment on HOP-62 NSCLC it was 110%; in the experiment on NCI-H460 lung, 99.2%; with HOP-92 NSCLC, 68.6%; with NCI-H522 lung it was 77.3%. The growth was 89.4% in the experiment with A549/ATCC NSCLC; 106% with 786-0 renal; 112% in the experiment with COLO 205 colon; 109% with DU-145 prostate; 107% in the experiment with K-562 leukemia; 99.6% in the experiment on MALME-3M melanoma. The growth was 96.9% in the experiment on MDA-MB-231 breast; 99.3% in the experiment on RXF 393 renal; 109% in the experiment on SF-268 CNS; 104% in the experiment with SF-295 CNS; 107% in the experiment with SF-539 CNS; 91.2% in the experiment with UACC-257 melanoma. Also, the growth with M14 melanoma was 106%.
In the case of `C1CN(CC2CCC(CN3CCOCC3)O2)CCO1` (configuration not stated), the growth with NCI-H23 lung is 98.6%; with NCI-H226 lung, 107%; with HOP-62 NSCLC it was 95.1%; in the experiment on NCI-H460 lung it was 110%; in the experiment with HOP-92 NSCLC, 120%; with NCI-H522 lung, 66.2%. The growth with A549/ATCC NSCLC is 96.9%; in the experiment with 786-0 renal, 99.7%; in the experiment on COLO 205 colon, 60.8%; in the experiment on DU-145 prostate, 111%; in the experiment on K-562 leukemia it was 63.1%; with MALME-3M melanoma, -4.36% (active). Also, the growth was 118% in the experiment on MDA-MB-231 breast; 112% with RXF 393 renal; 104% in the experiment on SF-268 CNS; 99.7% with SF-295 CNS; 98% in the experiment on SF-539 CNS; 103% in the experiment with UACC-257 melanoma. Also, the growth in the experiment on M14 melanoma is 95.9%.
As to `COc1cc(-c2nn(-c3ccc(NC(=O)NCCNS(=O)(=O)c4ccc(F)cc4)cc3)cc2-c2ccncc2)ccc1Cl`, the growth with NCI-H23 lung is 12.7%; with NCI-H226 lung it was 36.2%; in the experiment on HOP-62 NSCLC, 29.7%; in the experiment with NCI-H460 lung it was 0.926% (active); with HOP-92 NSCLC, -6.87% (active); with NCI-H522 lung, -10.4% (active). The growth in the experiment on A549/ATCC NSCLC was 15.7%; in the experiment on 786-0 renal, -8.2% (active); in the experiment on COLO 205 colon, -63.5% (active); in the experiment on DU-145 prostate, 8.28% (active); in the experiment with K-562 leukemia, 2.45% (active); in the experiment on MALME-3M melanoma it was 24.8%. The growth with MDA-MB-231 breast is -30.7% (active); in the experiment on RXF 393 renal it was 2.59% (active); in the experiment with SF-268 CNS, 7.56% (active); in the experiment with SF-295 CNS, -39.5% (active); in the experiment on SF-539 CNS it was -46.4% (active); with UACC-257 melanoma it was 41.2%. In addition, in the experiment on M14 melanoma, the growth is -18% (active).
